In PubChem BioAssay (Tox21) one finds outcome data, which are given here for 40 compounds.

The source made the active and inactive calls. Calls come from the whole dose curve; as a rule, active = well fitted curve in the direction sought with a large enough effect in the repeat runs; inconclusive = weak or mixed curves; inactive = flat fitted curve, though single readings scatter.

The assay in a line: qHTS assay to test for compound auto fluorescence at 460 nm (blue) in HepG2 cells (AID 720687). To be noted: autofluorescence 405/460 nm, 1 h; series mostly up to 91.3 µM. The text has this:
U.S. Tox21 Program National Center for Advancing Translational Sciences [NCATS] NIH Chemical Genomics Center [NCGC] U.S. Environmental Protection Agency [EPA] National Institutes of Environmental Health Sciences [NIEHS] National Toxicology Program [NTP] U.S. Food and Drug Administration [FDA] Tox21 Assay Overview: Compound auto fluorescence often interferes with screening of the compound library against various biological targets and signaling pathways. Some of these compounds may have fluorophoric properties. Such properties may interfere with the assay outputs resulting in false positives and/or negatives. To decrease such complications and ensure the compound activities are relevant in terms of biological response, the Tox21 10K compound library was screened for auto fluorescence. From the fluorophores used as reporter signals in our screening assays, the auto fluorescence equivalencies of compounds against three fluorophores have been evaluated: Triamterene, Fluorescein and Rose Bengal sodium for blue, green and red fluorescence, respectively. The fluorescence intensities were measured using Excitation/Emission wavelengths at 405/460nm, 485/535nm and 540/590nm for blue, green and red labels, respectively. This assay includes the blue fluorescence data.
Tox21 Assay Protocol Summary: 2,000 HepG2 cells in 5 uL of culture medium (MEM containing 10% FBS) per well were dispensed into black wall/clear bottom 1536-well plates using a Multidrop Combi Dispenser (ThermoFisher Scientific, Waltham, MA). The assay plates were incubated overnight at 37 C to allow cell attachment to the well bottom, followed by the transfer of 23 nL compound or DMSO vehicle by a pintool work station (Kalypsys , San Diego, CA). After the assay plates were incubated for 1 hr at 37 C and 5% CO2, fluorescence intensities in the assay plates were measured by an Envision (PerkinElmer, Shelton, CT) plate reader using three labels for measuring blue, green and red fluorescence at […] 460, 535 and 590 nm respectively.
Background: Quantitative high-throughput screening tests each substance at several concentrations.
As to `Nc1nc(N)nc(N)n1`, the compound was classed as inactive. Take `BrCCCCBr`: the outcome was inactive. With `Cc1ccc2ccccc2c1` the entry was “inactive”; with `Brc1ccc(Oc2ccccc2)cc1`, “inactive”; with `NCC(CC(=O)O)c1ccc(Cl)cc1` (stereo not given), “inactive”. In the case of `C/C(=C\c1ccccc1)[N+](=O)[O-]`, the result was inactive. With `CC(Cl)Cl` the entry was “inactive”. With `CC1(C)CCC(Cc2ccc(Cl)cc2)C1(O)Cn1cncn1` (stereo not given) the entry was “inactive”; with `NS(=O)(=O)C(F)(F)C(F)(F)C(F)(F)C(F)(F)C(F)(F)C(F)(F)C(F)(F)C(F)(F)F`, “inactive”. With `CCCCCCCCOC(=O)c1ccc(C(=O)OCCCCCCCC)c(C(=O)OCCCCCCCC)c1` the entry was “inactive”. `CC1C(=O)C[C@]2(C(C)C)C[C@H]12` (stereo not given in full): the call was inactive. With `C#CCOC(C(=O)OCCN(C)C)(c1ccccc1)c1ccccc1` the entry was “inactive”. With `CC1(C)[C@H](C=C(Cl)Cl)[C@@H]1C(=O)O[C@@H](C#N)c1cccc(Oc2ccccc2)c1` the entry was “inactive”; with `O=Cc1ccc2c(c1)OCO2`, “inactive”; with `O=S(=O)(Cl)c1ccccc1`, “inactive”. With `COP(=O)(OC)O/C(=C/Cl)c1cc(Cl)c(Cl)cc1Cl` the entry was “inactive”. Regarding `CC(=O)C(C)(C)C`, the compound was called inactive. With `C/C=C/C=O` the entry was “inactive”; with `CCCN(CCC)c1c([N+](=O)[O-])cc(S(C)(=O)=O)cc1[N+](=O)[O-]`, “inactive”; with `CNC(C)Cc1ccccc1OC` (stereo not given), “inactive”.

`CCCCC(O)(Cn1cncn1)c1ccc(Cl)cc1Cl` (stereo not given): the outcome was inactive.

With `O=C(C(Cl)(Cl)Cl)C(Cl)(Cl)Cl`, the compound was called inactive. In the case of `c1ccoc1`, the compound was classed as inactive. With `Cc1ccc(N)cc1C` the entry was “inactive”. With `C=CC(=O)OCC(C)C` the entry was “inactive”; with `C=CC(=O)NCNC(=O)C=C`, “inactive”; with `CCC(Cl)CCl` (stereo not given), “inactive”.

For the compound `C=CCN1CC[C@]23c4c5ccc(O)c4O[C@H]2C(=O)CC[C@@]3(O)[C@H]1C5`, the compound was classed as inactive. As to `CCOP(O)OCC`, the call was inactive. With `CC[C@H]1C[C@H]2[C@@H]3CCC4=CC(=O)CC[C@@H]4[C@H]3CC[C@]2(C)[C@H]1O` the entry was “inactive”; with `C=CCCl`, “inactive”; with `CC(C)(Cl)[N+](=O)[O-]`, “inactive”.

Regarding `IC(I)=C(I)I`, the result was inactive. With `C=CC(=O)OC(C)(C)C` the entry was “inactive”. With `CCOP(=S)(OCC)Oc1nc(Cl)c(Cl)cc1Cl` the entry was “inactive”.

On to `BrCC(Br)C1CCC(Br)C(Br)C1` (stereo not given), for which the outcome was inactive. With `Oc1ccc(Cl)c(Cl)c1Cl` the entry was “inactive”; with `Cc1cc(=O)[nH]o1`, “inactive”; with `COP(=S)(OC)Oc1cc(Cl)c(I)cc1Cl`, “inactive”. With `Cn1sc(Cl)cc1=O` the entry was “inactive”.
